The supplement of paper PMC6555819

What was measured:
Experiment in all cases: PBM binding z-score (relative to random genomic background probes); higher = stronger binding; sequences stand for … in GC…GCGATTGACAGCGTAGAATGAAGG
[1] = system: FXR:RXRa (NR concentration 270 nM, RXRa partner concentration 90 nM)
Method in brief: (§1)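 Ligand-free nuclear receptor dimers were applied to custom Agilent 4×180K protein-binding microarrays whose double-stranded probes carried direct-repeat seeds, single-nucleotide variants, half-site ablations and random human genomic background sequences in 34-nt variable regions. Incubation lasted 1 h. Binding z-scores were computed against the random background probes from regression-normalized fluorescence.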

[2] = system: LXRa:RXRa (NR concentration 270 nM, RXRa partner concentration 90 nM)
Method in brief: as §1

[3] = system: LXRa homodimer (NR concentration 270 nM)
Method in brief: as §1

[4] = system: LXRb:RXRa (NR concentration 270 nM, RXRa partner concentration 90 nM)
Method in brief: as §1

[5] = system: LXRb homodimer (NR concentration 270 nM)
Method in brief: as §1

[6] = system: PPARa:RXRa (NR concentration 270 nM, RXRa partner concentration 90 nM)
Method in brief: as §1

[7] = system: PPARg:RXRa (NR concentration 180 nM, RXRa partner concentration 90 nM)
Method in brief: as §1

[8] = system: PPARg:RXRa 270nM:90nM, anti-RXR (NR concentration 270 nM, RXRa partner concentration 90 nM)
Method in brief: as §1

[9] = system: PPARg:RXRa 30nM:10nM, anti-RXR (NR concentration 30 nM, RXRa partner concentration 10 nM)
Method in brief: as §1

[10] = system: PPARg:RXRa 90nM:30nM, anti-RXR (NR concentration 90 nM, RXRa partner concentration 30 nM)
Method in brief: as §1

Sequence	PBM binding z-score [1]	PBM binding z-score [2]	PBM binding z-score [3]	PBM binding z-score [4]	PBM binding z-score [5]	PBM binding z-score [6]	PBM binding z-score [7]	PBM binding z-score [8]	PBM binding z-score [9]	PBM binding z-score [10]
ACTAGCAGGCCAAGTTTGGGTCACTCAAACAAAG	0.133	0.0719	-0.339	0.663	-0.95	1.49	0.094	0.413	-0.485	0.0599
ATCTCTAGTTAACCAAGTTCAGTGAATGCCGAAC	0.219	1.08	1.32	0.741	0.807	0.492	-0.088	0.244	0.153	0.13
TAGCCTAAGTCAGATCGGGCCAGTATACGCTATA	0.0829	-0.914	-0.748	-0.879	-0.805	-0.43	0.157	-0.628	-0.321	-0.556
GGAACGAGTGCAAGTTGATAGCAGAGTTTGATGG	-0.219	-0.282	-0.428	-0.496	-0.508	-0.279	0.107	-0.41	-0.349	-0.508
CAACCTAGGTCAGGGCCAGTATAGGAGGAACGTT	2.3	1.36	-0.178	0.897	-0.856	2.5	1.79	1.74	0.0391	0.938
TTACCAAGGTGAAGTTCGTTGATCCCTCTGTAGA	1.07	1.09	-0.342	0.617	-0.644	1.98	1.16	2.35	0.877	2.05
GATGCTAGGTCAACTGATGGTCAGCTAAAGCTCG	3.82	3.15	0.377	2.11	0.0631	3.62	2.79	2.97	0.474	1.77
CCTAGCAGGCCATGGTCACTCAAGCATTTCGCTT	-0.268	-0.369	-0.374	-0.307	-0.863	-0.349	-0.143	-0.198	-0.855	-0.418
AACGAAAGGTCGTGAGGTGAGTATACAGAAAGGC	5.67	4.36	0.174	3.32	-0.0859	5.07	4.41	4.6	1.54	3.21
TCTATTAGTTGAAGGGCAACTGACGAGTCCGTTT	0.705	0.726	0.328	0.815	0.416	1.09	0.086	2.28	3.74	3.07
CCGACCGGGGCATAAGGTTACCATAAGCCAGCCC	0.604	1.92	-0.254	0.72	-1.04	1.75	1.09	1.45	-0.188	0.731
GCTTGTAGTTCAAGGTTAAGAAAGACTAAGCTAA	1.52	2.43	0.162	1.53	-0.369	2.55	0.724	2.09	0.473	1.18
CGTCAAAGTTCAAGGGAACGTAACAGAAAGCAGC	6.3	5.44	2.42	3.12	0.895	4.42	3.85	4.64	1.76	3.48
CAAACTGGGTCACCGGAAGGTCAAAGTCCGCATG	5.54	5.51	3.33	5	0.871	5.73	9.06	7.43	4.95	7.29
ATACCAAGGTGATCGTCAGGTCGTTGATACTAAC	1.07	0.928	0.311	0.454	-0.244	0.892	0.38	0.265	0.184	0.227
CCTTACGGGTCACGAGATTATAGCACGACGAGCG	6.02	4.05	0.0796	3.37	0.00532	5.42	6.21	5.93	2.99	4.95
ATCCCTAGGTAAGACTCAGTTCAGTGAAGAACGC	0.273	0.364	0.479	0.29	0.516	-0.0282	0.0747	-0.195	-0.259	-0.0563
TCATATAGGTAATACAGGTGAAAGTCGGCATCTA	1.2	1.54	0.569	1.2	0.365	2.06	1.67	2.61	4.12	3.5
CTCGAAAGGTCGGTTGAGGTGAGTTTACGGATAA	2.83	1.88	0.32	1.63	-0.184	2.69	-9.87e-05	1.12	0.0415	0.508
TCGATTAGGTTAGGGGCATTCAGAATGGCGTCGA	0.719	0.542	0.0424	1.5	0.612	1.46	0.358	2.01	2.41	2.22
GCAGACAGGTGAAACGCAGGTAACCCAGGGTGGC	-0.174	-0.00229	-0.737	-0.377	-1.23	0.855	0.586	-0.135	-0.728	-0.633
CCTTACGGGTCACGAGGGTATAGCACGACGAGCG	6.44	4.54	-0.0656	3.48	-0.518	5.73	6.45	6.17	2.67	5.26
ACTAGTTGGTCAGCTGAGGTCACGCACAATTCGG	3.89	3.8	2.33	3.79	0.387	4.12	2.12	3.28	0.707	2.16
AGTCAAAGATCAGGACGAGGTAACGTAAAGCACG	0.107	-0.519	-0.426	-0.362	-0.522	0.273	1.18	0.619	0.0734	0.677
CCTACTGGGCCATTCTGAGGTCATTGATCATATG	2.12	3.35	4.95	2.83	0.173	3.25	1.63	2.38	0.733	1.84
